Assay outcomes as filed in PubChem BioAssay.
Shown are actives, neighbours in structure and some others; about 3.9% of the full set was active somewhere.
Yeast superoxide = reduction of superoxide in aged yeast, primary screen, HTS; S. cerevisiae aged cells, superoxide DHE fluorescence; stronger effect = lower value; 0.18% of 330,000 active; AID 2690, 2010; superoxide response (% of plate mean), % at 10 µM;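 active = superoxide response under a set limit, about three screen SD below normal, cut at about 65% in these data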;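 note: yeast aged for seven days with compound at 30 °C before DHE staining; 100% = average MFI of all compound-treated wells on the plate with controls excluded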
HGIII-sPLA2 inh = human group III sPLA2 inhibitors, primary screen, biochemical, QFRET, BODIPY PC-A2 liposome substrate; AID 743126, 2013; QFRET BODIPY PC-A2 liposome hydrolysis, fluorescence; inhibition, % at 12.2 µM; 0.56% of 370,000 active;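 active = inhibition above mean plus 3 SD of compounds lying within the high and low control bounds, cut at about 19% in these data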;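 note: 0% = median of test compound wells and 100% = no enzyme DMSO wells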
PLC-beta3 inh = human PLC-beta3 inhibitors, primary screen, biochemical, fluorescence | 0.18% of 370,000 active | Purified PLC-beta3, fluorogenic substrate | inhibition, % at 12.2 µM;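 note: 0% = median of compound wells on plate and 100% = full blocker control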
Target sequence (Q01970 whole entry, looked up): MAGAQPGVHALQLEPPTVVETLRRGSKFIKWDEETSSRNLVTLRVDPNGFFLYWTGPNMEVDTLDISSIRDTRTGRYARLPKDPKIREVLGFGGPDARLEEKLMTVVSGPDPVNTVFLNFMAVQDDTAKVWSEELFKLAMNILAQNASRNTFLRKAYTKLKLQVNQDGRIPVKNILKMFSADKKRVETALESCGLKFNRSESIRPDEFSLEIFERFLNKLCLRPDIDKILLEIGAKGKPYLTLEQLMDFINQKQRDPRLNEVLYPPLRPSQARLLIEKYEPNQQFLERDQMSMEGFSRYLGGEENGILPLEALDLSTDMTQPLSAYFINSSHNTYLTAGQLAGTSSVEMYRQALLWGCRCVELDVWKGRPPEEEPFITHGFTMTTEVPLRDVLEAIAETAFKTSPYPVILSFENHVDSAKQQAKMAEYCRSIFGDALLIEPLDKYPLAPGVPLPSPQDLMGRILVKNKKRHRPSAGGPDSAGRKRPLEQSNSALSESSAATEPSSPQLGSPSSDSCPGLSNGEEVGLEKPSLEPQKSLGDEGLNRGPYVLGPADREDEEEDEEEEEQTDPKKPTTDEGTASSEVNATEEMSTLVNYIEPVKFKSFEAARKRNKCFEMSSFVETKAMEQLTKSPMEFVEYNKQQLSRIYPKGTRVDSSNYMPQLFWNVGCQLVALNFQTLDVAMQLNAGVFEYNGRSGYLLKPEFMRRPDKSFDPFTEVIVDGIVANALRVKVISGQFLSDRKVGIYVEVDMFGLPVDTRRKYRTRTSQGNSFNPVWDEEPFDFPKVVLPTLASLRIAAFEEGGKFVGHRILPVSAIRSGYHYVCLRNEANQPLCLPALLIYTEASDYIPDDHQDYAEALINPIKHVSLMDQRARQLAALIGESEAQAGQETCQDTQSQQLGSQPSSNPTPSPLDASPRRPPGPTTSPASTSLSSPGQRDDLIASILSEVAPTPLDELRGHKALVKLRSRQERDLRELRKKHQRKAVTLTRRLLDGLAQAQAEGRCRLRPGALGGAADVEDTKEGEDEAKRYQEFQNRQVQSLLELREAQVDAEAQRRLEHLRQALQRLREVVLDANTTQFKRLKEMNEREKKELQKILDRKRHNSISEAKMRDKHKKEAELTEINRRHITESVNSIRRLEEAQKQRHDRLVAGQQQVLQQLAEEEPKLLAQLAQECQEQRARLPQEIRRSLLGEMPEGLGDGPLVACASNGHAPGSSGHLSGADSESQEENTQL
AHR act = AHR activators, primary screen, cell-based, luminescence, luciferase reporter, human; 2.5% of 320,000 active; activation, % at 5 µM; Aryl hydrocarbon receptor (Homo sapiens), P35869; AHR-responsive luciferase reporter cells; AID 2796, 2010; in the data active = activation above about 47%;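 note: 0% = vehicle wells and 100% = reference agonist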
PLCg1 inh = PLC-gamma1 enzyme inhibitors, primary screen, biochemical, fluorescence, purified enzyme; AID 720700, 2013; 1-phosphatidylinositol 4,5-bisphosphate phosphodiesterase gamma-1 (Homo sapiens), P19174; fluorogenic substrate; 0.84% of 370,000 active; inhibition, % at 12.2 µM; in the data active = inhibition above about 9.5%
HIF activator = HIF pathway transcriptional activators, primary screen, cell-based, U2OS HRE-luciferase, luminescence; 0.32% of 300,000 active; activation, % at 7.5 µM (by protocol); U2OS HRE-luciferase reporter; normalized: DMSO 0%, desferrioxamine 100%; AID 1910, 2009;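 active = mean activation of at least 10% of the iron chelator positive control signal, with at least half of replicates also reaching 10%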
PLCgamma1 ctr = PLC-gamma1 enzyme inhibitors, counter-screen for PLC-beta3 inhibitor project, biochemical, fluorescence | shares compounds with PLCg1 inh | purified PLC-gamma1, fluorogenic substrate | inhibition, % at 12.3 µM | 3.1% of 3,300 active | AID 743258, 2014; in the data active = inhibition above about 9.5%
PLCbeta3 conf = PLC-beta3 inhibitor confirmation, biochemical, fluorescence, purified enzyme; shares compounds with PLCg1 inh; fluorogenic substrate fluorescence; inhibition, % at 12.3 µM; 1% of 3,300 active; AID 743261, 2014
An asterisk follows results filed as active; . = no result shown. Cut-off read from the data, not from the text of the source, unless noted: active = inhibition above about 11%; inactive = the rest.

SMILES	Yeast superoxide	HGIII-sPLA2 inh	PLC-beta3 inh	AHR act	PLCg1 inh	HIF activator	PLCgamma1 ctr	PLCbeta3 conf
CN1C(=O)C[C@@](C#N)(C(=O)NCCc2ccccc2)[C@H]1c1ccccc1	.	-4	3	.	0	.	.	.
O=C(O)CC(C(=O)O)N1C(=O)/C(=C/C=C/c2ccco2)SC1=S (stereo not given)	99	-6	-11	5	59*	0	52*	-15
CC(=O)c1c(NC(=O)c2ccccc2)[nH]c(-c2ccccc2)nc1=S	112	6	3	16	6	0	.	.
CCOc1cccc(-c2nnc3n2N=C(c2ccc(OC)cc2)CS3)c1	.	-33	-2	.	2	.	.	.
COCc1cc(N2CCN(C(=O)OC(C)(C)C)C[C@H]2C)ccc1N1CCN(Cc2ccccc2)[C@@H](C)C1	.	6	-5	.	-5	.	.	.
CCc1ccc(OCCOCC(O)CN(CCO)CCO)cc1 (stereo not given)	103	7	11*	0	4	0	-10	-5
CCc1ccccc1NC(=O)C1=CC(c2ccc(OC)c(OC)c2)=NS(=O)(=O)N1C	89	1	2	0	0	0	.	.
O=C(O)CCC(=O)OCC1CCCCC1	114	-1	4	0	9.8*	0	-6	-1
Cc1ccc(NC(=O)OC2CC3CC2[C@H]2CCCCN2C3)cc1 (stereo not given in full)	.	1	-1	.	-3	.	.	.
C[C@@H]1[C@@H](O)C[C@]2(C[C@@H](O)c3ccccc3O2)O[C@H]1c1ccccc1	.	6	2	.	1	.	.	.
C[C@H](CO)N1C[C@H](C)[C@H](CN(C)Cc2ccccc2)Oc2ncc(Br)cc2C1=O	.	12	1	.	1	.	.	.
CCOc1ccc(C(=O)N(CN2CCCC2=O)c2ccccc2)cc1	95	-5	2	1	9.9*	1	-1	-1
CCCCN(C(=O)c1ccc(S(=O)(=O)N2CCC(C)CC2)cc1)C1CCS(=O)(=O)C1 (stereo not given)	101	3	-4	-1	4	-13	.	.
CCOC(=O)CC1c2nc3ccccc3cc2CN1C(=O)OCC (stereo not given)	.	2	0	.	0	.	.	.
O=C(CSc1nc2sc3c(c2c(=O)n1-c1ccc(Cl)cc1)CCCC3)c1ccccc1Cl	.	1	1	.	0	.	.	.
CC(C)NC(=O)c1cc2cc([N+](=O)[O-])ccc2s1	96	7	12*	-12	14*	0	-3	4
Cc1ccc(-c2cc(-c3nnc(SCC(=O)N4c5ccccc5Sc5ccccc54)n3N)[nH]n2)cc1	.	5	-2	.	0	.	.	.
NC(=O)c1cc([N+](=O)[O-])c(Cl)cc1NCc1ccncc1	92	-3	-13	11	-7	.	.	.
O=C(CSc1nnc(Cc2cccs2)n1-c1ccccc1)Nc1ccccc1-c1ccccc1	.	-6	-1	.	2	.	.	.
Cc1noc(C)c1COc1ccc(C(=O)N2CCN(S(=O)(=O)c3cccc(F)c3)CC2)cc1	95	-1	2	-2	4	.	.	.
O=C(Cc1ccccc1)Nc1cccc(NC(=O)c2cccs2)c1	99	-5	4	15	11*	0	-4	-1
COc1ccc(C(c2c(C)[nH]n(-c3ccccc3)c2=O)c2c(C)[nH]n(-c3ccccc3)c2=O)cc1OC	101	4	8	9	25*	0	1	0
Cc1ccc(C(=O)COc2nc(C)cc(C)c2C#N)cc1	119	5	-2	46	3	0	.	.
CCOc1ccccc1NC(=O)NCc1ccccc1	86	0	-2	14	-2	0	.	.
O=C(c1cccc(S(=O)(=O)N2CCCCC2)c1)N(CCc1ccccc1)Cc1ccccc1	102	-15	-2	4	2	-1	.	.
SMILES	Yeast superoxide	HGIII-sPLA2 inh	PLC-beta3 inh	AHR act	PLCg1 inh	HIF activator	PLCgamma1 ctr	PLCbeta3 conf
CN(C)C(=O)CSc1nc2ccc(N3C(=O)c4ccccc4C3=O)cc2s1	117	7	-12	5	-5	0	.	.
Cc1nn(C)c(Oc2ccccc2)c1CCNC(=O)C(C)(C)C	102	12	8	0	11*	-1	-4	1
CCOC(=O)c1sc(-c2ccccc2)cc1NC(=O)CSc1nnnn1C	101	-13	3	4	13*	0	-6	-3
CN(C)S(=O)(=O)N1CCC(Oc2cccc(C(=O)NCCC3=CCCCC3)c2)CC1	103	-15	-10	-2	11*	1	-12	-1
C/C(=N\NC(=O)c1csc(C)c1C)c1ccc(C)s1	93	3	-1	6	0	3	.	.
Cc1cccc(C)c1-n1ncc(C(=O)NC2CCCC2)c1C1CCNCC1	92	7	2	0	15*	1	0	6
O=C(O)CCCn1cc(NC(=O)COc2ccccc2)cn1	94	-1	-1	-1	11*	0	-1	2
COc1ccc([C@H]2OC(=O)C[C@H]2C(=O)N2CCCCC2)cc1OC	.	15	-1	.	2	.	.	.
COc1ccc(NC(=O)CSc2nnc(-c3ccccc3)n2Cc2ccco2)c(OC)c1	91	-10	11*	-1	5	0	1	1
CCOC(=O)c1c(NC(=O)CSc2nnc(C)o2)sc(C)c1C	92	-7	-2	2	9.7*	0	-4	-1
O=C(CSc1nc2ccccc2[nH]1)Nc1ccccc1N1CCOCC1	106	-10	5	-2	10*	-1	-4	1
CCOC(=O)c1sc(N)c(C#N)c1CSc1nc2ccc(OCC)cc2[nH]1	91	-15	7	19	13*	0	-4	1
COC[C@H]1CCCN1c1ccc2c(c1)O[C@@H]1CCN(C1)S2(=O)=O	.	2	-1	.	-1	.	.	.
Cc1cccc(NC(=O)C2(c3cccs3)CCOCC2)c1	105	-3	1	0	-2	0	.	.
Nn1c(SCc2cn3cc(Cl)ccc3n2)nnc1-c1ccncc1	86	-1	-8	6	11*	0	-6	-3
COc1ccc(NC(=O)N2CCCC2C(=O)Nc2cccc(C)c2C)cc1 (stereo not given)	79	14	6	1	12*	0	-4	-3
COc1cc(S(=O)(=O)N2CCn3cccc3C2C)ccc1NC(C)=O (stereo not given)	99	6	-22	1	-9	.	.	.
